Targets with a hit are over-represented here; the source holds about 7,900 in all. About 0.6% of all pairs of compound and target were hits. A number with no mark means an inactive call.

Chain of UniProt Q01974 (Q01974 whole entry, looked up): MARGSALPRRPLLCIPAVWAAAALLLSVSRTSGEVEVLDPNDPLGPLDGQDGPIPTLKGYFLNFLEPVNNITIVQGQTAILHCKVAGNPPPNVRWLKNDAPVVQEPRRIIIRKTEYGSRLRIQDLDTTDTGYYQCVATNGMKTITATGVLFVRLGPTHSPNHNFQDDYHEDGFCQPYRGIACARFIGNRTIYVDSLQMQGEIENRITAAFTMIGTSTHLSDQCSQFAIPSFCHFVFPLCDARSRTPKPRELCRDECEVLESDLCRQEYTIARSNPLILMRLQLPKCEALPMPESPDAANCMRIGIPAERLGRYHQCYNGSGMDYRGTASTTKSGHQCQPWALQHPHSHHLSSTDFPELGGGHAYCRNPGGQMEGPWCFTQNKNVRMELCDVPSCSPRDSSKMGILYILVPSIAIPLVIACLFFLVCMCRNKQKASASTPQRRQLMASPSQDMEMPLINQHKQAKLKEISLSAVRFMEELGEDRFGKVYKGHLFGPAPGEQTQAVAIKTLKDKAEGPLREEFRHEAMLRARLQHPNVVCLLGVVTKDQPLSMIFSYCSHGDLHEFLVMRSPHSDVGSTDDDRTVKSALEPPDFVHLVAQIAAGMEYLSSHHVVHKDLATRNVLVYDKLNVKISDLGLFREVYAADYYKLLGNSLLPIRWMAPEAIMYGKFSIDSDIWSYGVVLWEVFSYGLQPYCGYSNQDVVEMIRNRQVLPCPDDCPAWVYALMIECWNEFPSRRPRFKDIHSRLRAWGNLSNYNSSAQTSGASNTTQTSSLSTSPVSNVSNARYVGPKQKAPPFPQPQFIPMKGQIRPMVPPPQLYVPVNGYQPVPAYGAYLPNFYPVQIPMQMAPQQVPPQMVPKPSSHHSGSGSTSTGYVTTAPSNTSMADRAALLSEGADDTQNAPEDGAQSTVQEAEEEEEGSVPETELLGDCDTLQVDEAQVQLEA
Chain of UniProt O75116 (O75116 whole entry, looked up): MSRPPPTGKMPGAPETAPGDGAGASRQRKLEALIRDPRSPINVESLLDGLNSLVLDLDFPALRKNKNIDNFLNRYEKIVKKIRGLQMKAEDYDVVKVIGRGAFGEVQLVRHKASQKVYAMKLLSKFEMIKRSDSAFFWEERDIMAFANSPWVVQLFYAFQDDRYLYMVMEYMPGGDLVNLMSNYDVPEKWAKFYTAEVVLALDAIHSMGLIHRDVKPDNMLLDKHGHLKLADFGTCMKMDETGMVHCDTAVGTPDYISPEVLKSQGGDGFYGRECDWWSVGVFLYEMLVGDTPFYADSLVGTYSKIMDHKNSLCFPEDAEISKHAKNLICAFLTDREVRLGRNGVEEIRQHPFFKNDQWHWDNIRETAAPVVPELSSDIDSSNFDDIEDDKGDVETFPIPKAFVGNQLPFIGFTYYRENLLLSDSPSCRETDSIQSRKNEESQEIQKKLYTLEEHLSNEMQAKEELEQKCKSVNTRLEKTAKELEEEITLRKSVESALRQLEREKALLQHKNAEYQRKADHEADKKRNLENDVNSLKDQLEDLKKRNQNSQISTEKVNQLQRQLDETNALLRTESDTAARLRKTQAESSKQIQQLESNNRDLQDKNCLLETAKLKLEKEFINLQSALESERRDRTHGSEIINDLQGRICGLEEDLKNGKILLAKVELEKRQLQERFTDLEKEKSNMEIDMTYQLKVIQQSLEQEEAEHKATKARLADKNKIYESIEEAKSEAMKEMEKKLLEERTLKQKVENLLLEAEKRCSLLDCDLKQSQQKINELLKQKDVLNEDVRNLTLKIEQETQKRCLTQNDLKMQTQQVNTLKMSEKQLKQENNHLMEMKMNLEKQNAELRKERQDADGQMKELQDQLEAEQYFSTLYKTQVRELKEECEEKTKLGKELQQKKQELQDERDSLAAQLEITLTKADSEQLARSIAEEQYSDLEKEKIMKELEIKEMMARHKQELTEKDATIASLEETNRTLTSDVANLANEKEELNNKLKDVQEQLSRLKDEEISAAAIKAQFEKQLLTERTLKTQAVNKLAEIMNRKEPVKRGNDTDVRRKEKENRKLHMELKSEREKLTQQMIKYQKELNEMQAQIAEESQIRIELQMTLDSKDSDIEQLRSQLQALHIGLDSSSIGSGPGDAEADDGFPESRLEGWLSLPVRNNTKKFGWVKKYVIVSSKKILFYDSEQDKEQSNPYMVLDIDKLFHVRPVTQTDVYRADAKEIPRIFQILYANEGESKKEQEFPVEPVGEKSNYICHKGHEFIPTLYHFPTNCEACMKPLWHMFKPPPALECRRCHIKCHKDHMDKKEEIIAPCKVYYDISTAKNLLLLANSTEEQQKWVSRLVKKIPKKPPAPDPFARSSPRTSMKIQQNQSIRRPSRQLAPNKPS
Chain of UniProt Q86VR2 (Q86VR2 whole entry, looked up): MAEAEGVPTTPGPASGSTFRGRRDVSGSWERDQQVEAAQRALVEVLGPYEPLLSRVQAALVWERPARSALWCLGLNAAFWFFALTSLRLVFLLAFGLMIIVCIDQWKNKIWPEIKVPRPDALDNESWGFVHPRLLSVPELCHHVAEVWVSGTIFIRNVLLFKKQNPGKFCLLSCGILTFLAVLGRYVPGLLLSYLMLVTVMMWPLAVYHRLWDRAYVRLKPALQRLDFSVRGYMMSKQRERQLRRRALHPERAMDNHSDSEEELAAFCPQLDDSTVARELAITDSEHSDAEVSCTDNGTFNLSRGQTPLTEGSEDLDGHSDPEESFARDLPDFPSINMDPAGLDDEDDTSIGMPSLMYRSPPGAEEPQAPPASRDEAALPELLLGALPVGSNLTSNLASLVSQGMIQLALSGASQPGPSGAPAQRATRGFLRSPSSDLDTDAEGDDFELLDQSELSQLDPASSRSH
Chain of UniProt Q8TBN0 (Q8TBN0 whole entry, looked up): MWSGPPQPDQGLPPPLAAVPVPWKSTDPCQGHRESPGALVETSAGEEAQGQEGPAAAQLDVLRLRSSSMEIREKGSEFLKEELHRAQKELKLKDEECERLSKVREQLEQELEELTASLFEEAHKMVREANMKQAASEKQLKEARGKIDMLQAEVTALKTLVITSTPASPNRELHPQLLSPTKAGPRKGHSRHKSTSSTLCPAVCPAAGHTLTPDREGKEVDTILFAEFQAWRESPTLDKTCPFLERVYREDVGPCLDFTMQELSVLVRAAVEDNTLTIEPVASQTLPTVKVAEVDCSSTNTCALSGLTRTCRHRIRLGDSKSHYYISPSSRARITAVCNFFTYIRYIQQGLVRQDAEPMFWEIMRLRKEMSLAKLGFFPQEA
Chain of UniProt Q15418 (Q15418 whole entry, looked up): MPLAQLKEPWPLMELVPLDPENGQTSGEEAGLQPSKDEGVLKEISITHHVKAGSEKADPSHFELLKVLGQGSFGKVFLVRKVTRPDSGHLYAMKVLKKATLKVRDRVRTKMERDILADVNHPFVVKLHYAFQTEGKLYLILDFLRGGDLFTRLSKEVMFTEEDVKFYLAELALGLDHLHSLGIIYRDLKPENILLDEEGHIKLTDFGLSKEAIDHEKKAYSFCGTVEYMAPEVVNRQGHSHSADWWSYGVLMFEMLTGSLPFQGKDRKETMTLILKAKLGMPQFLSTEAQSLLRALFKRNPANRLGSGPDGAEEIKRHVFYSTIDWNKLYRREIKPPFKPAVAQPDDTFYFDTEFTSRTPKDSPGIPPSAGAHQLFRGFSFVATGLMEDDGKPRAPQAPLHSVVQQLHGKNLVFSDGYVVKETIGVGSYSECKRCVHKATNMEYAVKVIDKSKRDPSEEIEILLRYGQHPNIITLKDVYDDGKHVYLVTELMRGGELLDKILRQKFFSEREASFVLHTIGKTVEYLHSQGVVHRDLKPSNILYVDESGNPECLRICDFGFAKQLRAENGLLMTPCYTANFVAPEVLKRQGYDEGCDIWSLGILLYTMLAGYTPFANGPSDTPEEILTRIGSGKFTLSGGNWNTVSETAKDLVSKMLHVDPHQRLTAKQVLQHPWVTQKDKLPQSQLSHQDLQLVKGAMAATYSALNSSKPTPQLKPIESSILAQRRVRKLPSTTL
Chain of UniProt Q9Y6Y8 (Q9Y6Y8 whole entry, looked up): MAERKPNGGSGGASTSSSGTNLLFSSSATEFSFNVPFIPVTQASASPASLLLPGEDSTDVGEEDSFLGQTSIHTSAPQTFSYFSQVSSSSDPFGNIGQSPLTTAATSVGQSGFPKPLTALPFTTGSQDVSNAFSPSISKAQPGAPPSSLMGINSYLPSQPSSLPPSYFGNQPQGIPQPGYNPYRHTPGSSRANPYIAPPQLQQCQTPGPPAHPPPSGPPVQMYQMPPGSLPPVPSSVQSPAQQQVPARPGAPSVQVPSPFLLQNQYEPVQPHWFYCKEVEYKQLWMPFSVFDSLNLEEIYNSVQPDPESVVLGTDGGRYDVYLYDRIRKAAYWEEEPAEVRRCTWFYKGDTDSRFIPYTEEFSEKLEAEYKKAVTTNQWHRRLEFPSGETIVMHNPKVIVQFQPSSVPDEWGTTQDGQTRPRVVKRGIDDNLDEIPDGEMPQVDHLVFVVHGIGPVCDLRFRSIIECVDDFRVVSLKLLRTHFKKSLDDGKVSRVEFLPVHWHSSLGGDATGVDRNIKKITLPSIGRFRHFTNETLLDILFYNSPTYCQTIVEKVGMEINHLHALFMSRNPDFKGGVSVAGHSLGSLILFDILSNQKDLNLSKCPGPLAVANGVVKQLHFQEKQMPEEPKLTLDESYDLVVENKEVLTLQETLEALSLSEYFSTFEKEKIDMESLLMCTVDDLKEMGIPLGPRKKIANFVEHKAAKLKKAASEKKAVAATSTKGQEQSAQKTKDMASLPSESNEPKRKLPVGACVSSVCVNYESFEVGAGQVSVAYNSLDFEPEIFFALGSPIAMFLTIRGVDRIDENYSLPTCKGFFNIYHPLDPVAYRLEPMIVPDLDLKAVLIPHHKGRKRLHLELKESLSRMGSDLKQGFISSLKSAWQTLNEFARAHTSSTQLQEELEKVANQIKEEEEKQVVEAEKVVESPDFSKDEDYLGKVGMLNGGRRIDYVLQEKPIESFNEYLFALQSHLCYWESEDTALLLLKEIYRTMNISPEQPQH
Chain of UniProt P63208 (P63208 whole entry, looked up): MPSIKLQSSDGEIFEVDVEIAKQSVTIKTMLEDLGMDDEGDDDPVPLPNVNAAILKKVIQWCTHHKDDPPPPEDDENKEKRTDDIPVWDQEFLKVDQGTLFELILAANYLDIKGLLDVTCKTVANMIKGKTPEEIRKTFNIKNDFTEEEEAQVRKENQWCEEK

Compound in one assay: Cc1nc(Nc2ncc(C(=O)Nc3c(C)cccc3Cl)s2)cc(N2CCN(CCO)CC2)n1 [dasatinib]
Nature of the assay: log2 fold change, soluble protein after heating vs DMSO (PISA); higher = thermal stabilisation; K562 cells, 10 uM, 30 min; active = over 0.2 and 3.5 SD of the protein, either way, in both replicates (recomputed). The essentials:
(§1)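 Aliquots of K562 cells (2×10^6 cells/mL) treated with 10 μM compound for 30 min were heated for 3 min over 48°C-58°C. After pooling and extraction in PBS with 0.5% NP-40 at 4°C, soluble protein from a 21,000xg, 90 min spin was quantified by TMTpro 16plex LC-MS/MS with channel sums equalised. Thermal stability is expressed against control samples, from duplicates, as a log2 fold change.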
For SIDT2 isoform 2 (UniProt Q8NBJ9), the log2 fold change was 0.041.

On to ROR2 (UniProt Q01974), for which the log2 fold change is -0.124.

Consider RAP1GDS1 isoform 5 (UniProt P52306), for which the log2 fold change was -0.083.

Turning to SKP1 (UniProt P63208), the log2 fold change is 0.007.

For REL (UniProt Q04864), the log2 fold change is -0.115.

On to SERINC3 (UniProt Q13530), for which the log2 fold change is -0.123.

On to RPS9 (UniProt P46781), for which the log2 fold change is 0.106.

Take RB1CC1 (UniProt Q8TDY2): the log2 fold change was -0.103.

SAFB2 (UniProt Q14151): the log2 fold change was 0.183.

Take RAB3IL1 (UniProt Q8TBN0): the log2 fold change is -0.054.

As for RPS6KA1 isoform 2 (UniProt Q15418), the log2 fold change was -0.281.

With RPRD1B (UniProt Q9NQG5), the log2 fold change is -0.099.

Regarding RPS3 (UniProt P23396), the log2 fold change was 0.063.

Turning to SEC24A (UniProt O95486), the log2 fold change was -0.121.

For SCCPDH (UniProt Q8NBX0), the log2 fold change was 0.008.

As for RPS27A (UniProt P62979), the log2 fold change was 0.119.

For the target ROCK2 (UniProt O75116), the log2 fold change was -0.064.

On to SACM1L (UniProt Q9NTJ5), for which the log2 fold change was 0.012.

Consider RPA1 (UniProt P27694), for which the log2 fold change was 0.077.

With RNASEH2A (UniProt O75792), the log2 fold change is -0.159.

For RGS10 (UniProt O43665), the log2 fold change is -0.034.

SDHAF2 (UniProt Q9NX18): the log2 fold change was 0.057.

Regarding SEPTIN5 (UniProt Q99719), the log2 fold change is -0.048.

On to SAMD4B (UniProt Q5PRF9), for which the log2 fold change was -0.296.

On to SCD (UniProt O00767), for which the log2 fold change was -0.026.

As for SEC23IP (UniProt Q9Y6Y8), the log2 fold change was -0.143.

Consider SLC18B1 (UniProt Q6NT16), for which the log2 fold change is 0.063.

SAAL1 (UniProt Q96ER3): the log2 fold change was -0.101.

For SENP6 (UniProt Q9GZR1), the log2 fold change was -0.028.

Consider RPS12 (UniProt P25398), for which the log2 fold change was 0.08.

As to RANBP2 (UniProt P49792), the log2 fold change is -0.011.

Turning to RETREG3 (UniProt Q86VR2), the log2 fold change is -0.045.

Compound in the next assay: Cc1ncc(-c2ccnc(Nc3ccc(S(C)(=O)=O)cc3)n2)n1C(C)C
The assay is described as above. In outline:
as §1
Take SIDT2 isoform 2 (UniProt Q8NBJ9): the log2 fold change was 0.025.

As to ROR2 (UniProt Q01974), the log2 fold change was 0.063.

In the case of RAP1GDS1 isoform 5 (UniProt P52306), the log2 fold change is 0.042.

As for SKP1 (UniProt P63208), the log2 fold change is 0.012.

Take REL (UniProt Q04864): the log2 fold change was -0.018.

Regarding SERINC3 (UniProt Q13530), the log2 fold change is 0.07.

On to RPS9 (UniProt P46781), for which the log2 fold change was -0.035.

For the target RB1CC1 (UniProt Q8TDY2), the log2 fold change was -0.012.

With SAFB2 (UniProt Q14151), the log2 fold change is -0.054.

In the case of RAB3IL1 (UniProt Q8TBN0), the log2 fold change was -0.015.

With RPS6KA1 isoform 2 (UniProt Q15418), the log2 fold change is -0.044.

Take RPRD1B (UniProt Q9NQG5): the log2 fold change is -0.024.

For RPS3 (UniProt P23396), the log2 fold change is -0.056.

With SEC24A (UniProt O95486), the log2 fold change was -0.012.

As for SCCPDH (UniProt Q8NBX0), the log2 fold change is 0.174.

Take RPS27A (UniProt P62979): the log2 fold change was 0.007.

For the target ROCK2 (UniProt O75116), the log2 fold change is 0.009.

For the target SACM1L (UniProt Q9NTJ5), the log2 fold change was 0.012.

For RPA1 (UniProt P27694), the log2 fold change was 0.016.

As to RNASEH2A (UniProt O75792), the log2 fold change was -0.047.

With RGS10 (UniProt O43665), the log2 fold change was 0.009.

Regarding SDHAF2 (UniProt Q9NX18), the log2 fold change was -0.007.

SEPTIN5 (UniProt Q99719): the log2 fold change is -0.006.

On to SAMD4B (UniProt Q5PRF9), for which the log2 fold change was 0.002.

Consider SCD (UniProt O00767), for which the log2 fold change is -0.019.

SEC23IP (UniProt Q9Y6Y8): the log2 fold change is -0.026.

Regarding SLC18B1 (UniProt Q6NT16), the log2 fold change is -0.016.

For SAAL1 (UniProt Q96ER3), the log2 fold change was 0.246.

SENP6 (UniProt Q9GZR1): the log2 fold change was 0.063.

In the case of RPS12 (UniProt P25398), the log2 fold change was -0.012.

For RANBP2 (UniProt P49792), the log2 fold change is -0.043.

On to RETREG3 (UniProt Q86VR2), for which the log2 fold change was 0.033.

Compound in the next assay: Cn1cc(-c2ccc3c(c2)CCN3C(=O)Cc2cccc(C(F)(F)F)c2)c2c(N)ncnc21
The assay is described as above. The essentials:
as §1
As for SIDT2 isoform 2 (UniProt Q8NBJ9), the log2 fold change is -0.003.

In the case of ROR2 (UniProt Q01974), the log2 fold change is 0.043.

For the target RAP1GDS1 isoform 5 (UniProt P52306), the log2 fold change was -0.005.

Regarding SKP1 (UniProt P63208), the log2 fold change is 0.047.

On to REL (UniProt Q04864), for which the log2 fold change is 0.013.

For SERINC3 (UniProt Q13530), the log2 fold change was -0.014.

On to RPS9 (UniProt P46781), for which the log2 fold change was -0.176.

For the target RB1CC1 (UniProt Q8TDY2), the log2 fold change is 0.029.

Consider SAFB2 (UniProt Q14151), for which the log2 fold change is -0.135.

Turning to RAB3IL1 (UniProt Q8TBN0), the log2 fold change was -0.007.

For RPS6KA1 isoform 2 (UniProt Q15418), the log2 fold change was -0.019.

Consider RPRD1B (UniProt Q9NQG5), for which the log2 fold change is -0.021.

For the target RPS3 (UniProt P23396), the log2 fold change was -0.132.

In the case of SEC24A (UniProt O95486), the log2 fold change is 0.008.

Regarding SCCPDH (UniProt Q8NBX0), the log2 fold change was 0.273.

Regarding RPS27A (UniProt P62979), the log2 fold change is -0.172.

As to ROCK2 (UniProt O75116), the log2 fold change was -0.091.

In the case of SACM1L (UniProt Q9NTJ5), the log2 fold change was -0.009.

For the target RPA1 (UniProt P27694), the log2 fold change is -0.004.

For the target RNASEH2A (UniProt O75792), the log2 fold change was 0.056.

On to RGS10 (UniProt O43665), for which the log2 fold change was 0.126.

As for SDHAF2 (UniProt Q9NX18), the log2 fold change is 0.056.

As to SEPTIN5 (UniProt Q99719), the log2 fold change was 0.051.

As for SAMD4B (UniProt Q5PRF9), the log2 fold change is -0.072.

Regarding SCD (UniProt O00767), the log2 fold change is 0.013.

Consider SEC23IP (UniProt Q9Y6Y8), for which the log2 fold change was 0.148.

Turning to SLC18B1 (UniProt Q6NT16), the log2 fold change is 0.034.

Take SAAL1 (UniProt Q96ER3): the log2 fold change is -0.06.

For the target SENP6 (UniProt Q9GZR1), the log2 fold change is 0.046.

Take RPS12 (UniProt P25398): the log2 fold change is -0.013.

Take RANBP2 (UniProt P49792): the log2 fold change was -0.047.

With RETREG3 (UniProt Q86VR2), the log2 fold change is -0.007.

The record behind these values is the supplement of paper PMC10849652.
